From PubChem BioAssay (NCATS)
Records with an inconclusive call do not appear. Active and inactive are the calls of the source. Calls come from the whole dose curve; as a rule, active = well fitted inhibition curve with a large enough effect; inconclusive = small, poorly fitted or top-dose-only effect; inactive = flat fitted curve, though single readings scatter.

Legend:
Assay in all cases: qHTS profiling for inhibitors of Plasmodium falciparum proliferation (AID 504749); note: nearly all actives have a fitted effect of over 60% in size
Conditions in all cases: P. falciparum in erythrocytes, SYBR Green DNA, 72 h; series mostly up to 28.7 µM
ATS95 = tested on: ATS95
Method in brief: (§1)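 Three-day growth assay of blood-stage parasites in erythrocytes (0.3% parasitemia, 2.5% hematocrit) at 37 C, 5% CO2, quantified by SYBR Green DNA staining after overnight detergent lysis.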

C2A = tested on: C2A
Method in brief: as §1

CP185 = tested on: CP185
Method in brief: as §1

CP191 = tested on: CP191
Method in brief: as §1

CP192 = tested on: CP192
Method in brief: as §1

CP194 = tested on: CP194
Method in brief: as §1

CP201 = tested on: CP201
Method in brief: as §1

CP211 = tested on: CP211
Method in brief: as §1

CP215 = tested on: CP215
Method in brief: as §1

CP217 = tested on: CP217
Method in brief: as §1

CP237 = tested on: CP237
Method in brief: as §1

CP238 = tested on: CP238
Method in brief: as §1

CP247 = tested on: CP247
Method in brief: as §1

CP250 = tested on: CP250
Method in brief: as §1

CP252 = tested on: CP252
Method in brief: as §1

CP256 = tested on: CP256
Method in brief: as §1

CP260 = tested on: CP260
Method in brief: as §1

CP262 = tested on: CP262
Method in brief: as §1

CP265 = tested on: CP265
Method in brief: as §1

CP203 = tested on: CP203
Method in brief: as §1

Measured: Potency

O=C(O)Cc1cn(-c2ccccc2)nc1-c1ccc(Cl)cc1
inactive: ATS95 | C2A | CP185 | CP191 | CP192 | CP194 | CP201 | CP211 | CP215 | CP217 | CP237 | CP238 | CP247 | CP250 | CP252 | CP256 | CP260 | CP262 | CP265

O=C(O)c1ccc(OCCCOc2ccc(C(=O)O)cc2)cc1
inactive: ATS95 | C2A | CP185 | CP191 | CP192 | CP194 | CP201 | CP211 | CP215 | CP217 | CP237 | CP238 | CP247 | CP250 | CP252 | CP256 | CP260 | CP262 | CP265

O=C(O)CCCc1ccccc1
inactive: ATS95 | C2A | CP185 | CP191 | CP192 | CP194 | CP201 | CP211 | CP215 | CP217 | CP237 | CP238 | CP247 | CP250 | CP252 | CP256 | CP262 | CP265

OCC(O)CS (centres undefined)
inactive: ATS95 | C2A | CP185 | CP191 | CP192 | CP194 | CP201 | CP211 | CP215 | CP217 | CP237 | CP238 | CP247 | CP250 | CP252 | CP256 | CP260 | CP262 | CP265

CCCCCC(N)=O
inactive: ATS95 | C2A | CP185 | CP191 | CP192 | CP194 | CP201 | CP211 | CP215 | CP217 | CP237 | CP238 | CP247 | CP250 | CP252 | CP256 | CP260 | CP262 | CP265

CNc1c2c(nn1C)CCCC2
inactive: ATS95 | C2A | CP185 | CP191 | CP192 | CP194 | CP201 | CP211 | CP215 | CP217 | CP237 | CP238 | CP247 | CP250 | CP252 | CP256 | CP260 | CP262 | CP265

CCc1nnc(NS(=O)(=O)c2ccc(N)cc2)s1
inactive: ATS95 | C2A | CP185 | CP191 | CP192 | CP194 | CP201 | CP211 | CP215 | CP217 | CP237 | CP238 | CP247 | CP250 | CP252 | CP256 | CP260 | CP262 | CP265

CCN(CC)CCOC(=O)C(c1ccccc1)c1ccccc1
inactive: ATS95 | C2A | CP185 | CP191 | CP192 | CP194 | CP201 | CP211 | CP215 | CP217 | CP237 | CP238 | CP247 | CP250 | CP252 | CP256 | CP260 | CP262 | CP265

COc1ccccc1OC(=O)Oc1ccccc1OC
inactive: ATS95 | C2A | CP185 | CP191 | CP192 | CP194 | CP201 | CP211 | CP215 | CP217 | CP237 | CP238 | CP247 | CP250 | CP252 | CP256 | CP260 | CP262 | CP265

O=C(CN1CCNCC1)NC1CCCCC1
inactive: ATS95 | C2A | CP185 | CP191 | CP192 | CP194 | CP201 | CP211 | CP215 | CP217 | CP237 | CP238 | CP247 | CP250 | CP252 | CP256 | CP260 | CP262 | CP265

CC(N)CCCC(C)(C)O (centres undefined)
inactive: ATS95 | C2A | CP185 | CP191 | CP192 | CP194 | CP201 | CP211 | CP215 | CP217 | CP237 | CP238 | CP247 | CP250 | CP252 | CP256 | CP260 | CP262 | CP265

COc1ccccc1Oc1c(NS(=O)(=O)c2ccc(C(C)(C)C)cc2)nc(-c2ncccn2)nc1OCCO
inactive: ATS95 | C2A | CP185 | CP191 | CP192 | CP194 | CP201 | CP203 | CP211 | CP217 | CP237 | CP238 | CP247 | CP250 | CP252 | CP256 | CP260 | CP262 | CP265

CC1CCc2cc(F)cc3c(=O)c(C(=O)O)cn1c23 (centres undefined)
inactive: ATS95 | C2A | CP185 | CP191 | CP192 | CP194 | CP201 | CP211 | CP215 | CP217 | CP237 | CP238 | CP247 | CP250 | CP252 | CP256 | CP260 | CP262 | CP265

CC(=O)NS(=O)(=O)c1ccc(N)cc1
inactive: ATS95 | C2A | CP185 | CP191 | CP192 | CP194 | CP201 | CP211 | CP215 | CP217 | CP237 | CP238 | CP247 | CP250 | CP252 | CP256 | CP260 | CP262 | CP265

O=C(O)c1ccc[n+]([O-])c1
inactive: ATS95 | C2A | CP185 | CP191 | CP192 | CP194 | CP201 | CP211 | CP215 | CP217 | CP237 | CP238 | CP247 | CP250 | CP252 | CP256 | CP260 | CP262 | CP265

CCCCCCCCCCCCCCCCCCO
inactive: ATS95 | C2A | CP185 | CP191 | CP192 | CP194 | CP201 | CP211 | CP215 | CP217 | CP237 | CP238 | CP247 | CP250 | CP252 | CP256 | CP260 | CP262 | CP265

CCCCOC(=O)c1ccc(N)cc1
inactive: ATS95 | C2A | CP185 | CP191 | CP192 | CP194 | CP201 | CP211 | CP215 | CP217 | CP237 | CP238 | CP247 | CP250 | CP252 | CP256 | CP260 | CP262 | CP265

CCN(CC)S(=O)(=O)c1ccc(C(=O)O)cc1
inactive: ATS95 | C2A | CP185 | CP191 | CP194 | CP201 | CP211 | CP215 | CP217 | CP237 | CP238 | CP247 | CP250 | CP252 | CP256 | CP260 | CP262 | CP265

CCOC(N)=O
inactive: ATS95 | C2A | CP185 | CP191 | CP192 | CP194 | CP201 | CP211 | CP215 | CP217 | CP237 | CP238 | CP247 | CP250 | CP252 | CP256 | CP262 | CP265

CCN(CC)CC1CCCCN1CC(=O)N1c2ccccc2C(=O)Nc2cccnc21 (centres undefined)
inactive: ATS95 | C2A | CP185 | CP191 | CP192 | CP194 | CP201 | CP215 | CP217 | CP237 | CP238 | CP247 | CP250 | CP252 | CP256 | CP260 | CP262 | CP265

FC(F)(F)C(Cl)Br (centres undefined)
inactive: ATS95 | C2A | CP185 | CP191 | CP192 | CP201 | CP203 | CP211 | CP215 | CP217 | CP237 | CP238 | CP247 | CP250 | CP252 | CP256 | CP260 | CP262 | CP265

O=C1c2ccccc2C(=O)C1c1ccc(Br)cc1
inactive: C2A | CP185 | CP192 | CP194 | CP201 | CP211 | CP237 | CP238 | CP247 | CP250 | CP252 | CP262

CC(=O)N(CC(O)CO)c1c(I)c(C(=O)NCC(O)CO)c(I)c(C(=O)NCC(O)CO)c1I (centres undefined)
inactive: ATS95 | C2A | CP185 | CP192 | CP194 | CP201 | CP203 | CP211 | CP215 | CP217 | CP237 | CP238 | CP247 | CP250 | CP252 | CP256 | CP262
